The campaign covered roughly 330,000 compounds. About 1,900 (0.58%) were called active. Another 4% or so got no clear call; they are omitted. Rule as the data show it: inconclusive = inhibition above about 70% without an active follow-up result; inactive = below that. Not all results are given here. Potency and affinity values are given separately.
Test: M. tuberculosis growth inhibition, HTS (AID 449762);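 also: bacterial growth assessed after seven days of incubation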
Details: M. tuberculosis H37Rv growth inhibition, 7H9 media; at 25 µM; active compounds read high

SMILES	inhibition
N#CCNc1ccc([N+](=O)[O-])cc1C#N	2.63% (inactive)
COc1cc2c(cc1OC)C(C)N(C(=O)c1cc3c(s1)-c1c(C)cccc1OC3)CC2 (stereo unspecified)	60.6% (inactive)
Cc1ccc(C(=O)N/C(=C/c2ccco2)C(=O)O)cc1	0.79% (inactive)
Cc1ccc(C(=O)N/C(=C\c2cccc([N+](=O)[O-])c2)C(=O)OCN2C(=O)c3ccccc3C2=O)cc1	9.25% (inactive)
NN/C(=C\[N+](=O)[O-])Nc1ccccc1	69.9% (inactive)
CS/C(=C\[N+](=O)[O-])Nc1ccc(Cl)cc1	55.3% (inactive)
CC(Sc1nnc(-c2cccs2)n1-c1ccccc1)C(=O)NCc1ccc2c(c1)OCO2 (stereo unspecified)	-16.1% (inactive)
CCCCOc1ccc(C(=O)Nc2ccc(N3CCN(C(=O)C(C)C)CC3)cc2)cc1	11.1% (inactive)
Cc1cc(Nc2ccccc2Cl)nc(-c2ccccc2O)n1	57.3% (inactive)
Cc1cc(OC2CCCCC2)nc(-c2ccccc2O)n1	-9.08% (inactive)
O=C(Cn1nc(Cl)nc1Cl)c1ccc2c(c1)OCCO2	60.7% (inactive)
O=C(Cn1ncc(Cl)c(Cl)c1=O)N1CCOCC1	2.21% (inactive)
CCOC(=O)c1sc(=NC(=O)c2ccc(C)c(C)c2)n(C)c1C	31.6% (inactive)
O=C(N/N=C/c1cccnc1)c1sc2ccccc2c1Cl	66% (inactive)
O=C(N/N=C/c1c[nH]c2ccccc12)c1sc2ccccc2c1Cl	1.35% (inactive)
CC(=O)NCCc1nc2cc(NC(=O)c3ccccc3Cl)ccc2n1C	-3.12% (inactive)
Cc1cc(C(C)(C)C)oc1C(=O)OCC(=O)NC1CCCCC1	7.47% (inactive)
CS(=O)(=O)N1c2ccccc2[C@]2([C@@]34C[C@H]5C(=O)N[C@@H](Cc6ccccc6)C(=O)N5[C@@H]3N(S(C)(=O)=O)c3ccccc34)C[C@H]3C(=O)N[C@@H](Cc4ccccc4)C(=O)N3[C@H]12	-2.63% (inactive)
CN1C(=O)[C@@H]2C[C@@]3([C@@]45C[C@H]6C(=O)N(C)[C@@H](Cc7ccccc7)C(=O)N6[C@@H]4Nc4ccccc45)c4ccccc4N[C@H]3N2C(=O)[C@@H]1Cc1ccccc1	11.8% (inactive)
CCCCC1S/C(=N/N=C/c2ccco2)NC1=O (stereo unspecified)	4.46% (inactive)
CCC(=O)OCC(=O)N=c1sccn1Cc1ccc(C)cc1	6.77% (inactive)
Cc1ccc(Cn2ccsc2=NC(=O)COC(=O)C(C)C)cc1	-7.15% (inactive)
COc1ccccc1CN1CC(C(=O)N(C)CCc2nc3ccc(F)cc3[nH]2)CCC1=O (stereo unspecified)	8.31% (inactive)

SMILES	inhibition
CN(Cc1nc2ccccc2[nH]1)C(=O)C1CCC(=O)N(CCc2cccc(F)c2)C1 (stereo unspecified)	-0.88% (inactive)
Cc1cccc(NC(=S)NCC(C)CSc2ccc(Cl)cc2)c1 (stereo unspecified)	10.5% (inactive)
COc1cccc(C2NC(=O)NC(C)=C2C(=O)OCC2CCCCC2)c1 (stereo unspecified)	-17.1% (inactive)
O=C(CSc1cccc(C(F)(F)F)c1)Nc1ccc(Cl)cc1Cl	-3.06% (inactive)
COC(=O)[C@H](CC(C)C)NC(=O)N1CCN(c2cccc(C(F)(F)F)c2)CC1	1.6% (inactive)
COC(=O)[C@@H](NC(=O)N1CCN(c2cccc(C(F)(F)F)c2)CC1)C(C)C	5.31% (inactive)
Clc1ccccc1-c1nnc2n1CCCCC2	-3.29% (inactive)
Oc1ccccc1-c1nnc2n1CCCCC2	-9.99% (inactive)
CCOc1cc(N2CCOCC2)c(OCC)cc1NC(=O)CN1C(=O)NC(C)(C2CC2)C1=O (stereo unspecified)	8.07% (inactive)
Cc1ccc(C)c(Nc2ccc(C(=O)NCCc3ccccc3)cn2)c1	4.16% (inactive)
O=C(CCN=C1NS(=O)(=O)c2ccccc21)Nc1ccc(F)cc1Cl	7.31% (inactive)
c1ccc2c(c1)CCN(c1nc3cc4c(cc3s1)OCO4)C2	38.1% (inactive)
c1ccc(N2CCN(c3nc4cc5c(cc4s3)OCCO5)CC2)cc1	5.85% (inactive)
COc1ccc(S(=O)(=O)N2CCN(CC(=O)N3CCc4ccccc4C3)CC2)cc1OC	-1.57% (inactive)
CCCC(=O)NNC(=O)CC(=O)Nc1ccccc1C(=O)O	2.33% (inactive)
O=C(NC(=S)Nc1cccc2cnccc12)c1ccccc1	5.56% (inactive)
O=C(NC(=S)Nc1cccc2ncccc12)c1ccccc1	0.24% (inactive)
CNC(=O)Cc1nc2ccccc2n1CC(=O)Nc1cc(C)cc(C)c1	-9.59% (inactive)
COc1ccc(CN2[C@@H](CC(C)=O)c3cc(C(F)(F)F)ccc3S2(=O)=O)cc1	-4.65% (inactive)
Cc1nnnn1-c1ccc(CC(=O)O)cc1	-0.97% (inactive)
CC(C)(C)OC(=O)NCCCCCc1nnc(SCc2ccccc2)o1	68.1% (inactive)
Cc1ccc(CSc2nnc(CCNC(=O)OC(C)(C)C)o2)cc1	6.64% (inactive)
CCCCn1c(O)c(C(=O)/C=C/c2ccc3c(c2)OCO3)c(=O)[nH]c1=O	1% (inactive)

SMILES	inhibition
O=C(/C=C/c1c[nH]c2ccccc12)c1c(O)n(CCc2ccccc2)c(=O)[nH]c1=O	35.3% (inactive)
COCCNC(=O)c1ccc(NC(=O)C2(c3ccccc3)CCCC2)cc1	40.9% (inactive)
CCn1c(CSCc2ccc(C)cc2)n[nH]c1=S	3.1% (inactive)
CC1(C)CCC[C@]2(C)[C@H]3Cc4cc(O)ccc4O[C@]3(C)CC[C@@H]12	6.49% (inactive)
Cc1cc(/C=N/n2cnnc2)c(C)n1-c1ccc(Cl)cc1	-4.08% (inactive)
Cc1cc(/C=N/n2cnnc2)c(C)n1-c1ccc(OCc2ccc(F)cc2)cc1	-2.12% (inactive)
O=C(CCCC(=O)OCC(=O)c1ccc(Cl)cc1)NC1CCCCC1	30.8% (inactive)
COc1ccc(C2(C#N)CCC(=O)N2c2ccccc2)cc1 (stereo unspecified)	5.44% (inactive)
COC(=O)CCc1sc(Nc2ccccc2)nc1-c1ccc(OC)cc1	52.4% (inactive)
COc1ccc(Nc2nc(-c3ccc(OC)cc3)c(CCC(=O)O)s2)cc1	26.3% (inactive)
O=C(CCCN1C(=O)c2ccccc2C1=O)N1CCN(c2ccccn2)CC1	-8.5% (inactive)
Cn1c(=O)c2c(nc(NCC3CCCO3)n2C)n(C)c1=O (stereo unspecified)	-5.47% (inactive)
Cc1ccc(C(=O)c2coc3ccc(O)cc23)cc1	2.44% (inactive)
C[C@@H](NC(=O)[C@@H]1Cc2ccccc2CN1)C(=O)Nc1ccc2c(c1)OCCO2	8.26% (inactive)
Cc1[nH]c2ccc(OC(F)(F)F)cc2c1CCNCc1cccc([N+](=O)[O-])c1	62.9% (inactive)
COc1ccc(CNCCc2c(C)[nH]c3ccc(OC(F)(F)F)cc23)c(OC)c1	35.2% (inactive)
C(=NC12CN3CN(CN(C3)C1)C2)c1ccc2c(c1)OCO2	-3.64% (inactive)
COC(=O)C1=C(c2ccc(F)cc2OCc2ccccc2)C[C@@H]2CC[C@H]1N2C(=O)NCc1ccc(F)cc1	-5.1% (inactive)
CC(Sc1nc(-c2ccccc2)nc2c1COC(C)(C)C2)C(=O)N1CCOCC1 (stereo unspecified)	-20.2% (inactive)
O=c1oc(-c2cccs2)nc2ccccc12	-3.68% (inactive)
O=c1c2cnn(-c3ccccc3)c2nc(-c2cccs2)n1-c1ccc(Br)cc1	1.78% (inactive)
Cc1ccc(-n2c(C)cc(/C=N/NC(=O)c3ccc(CN4CCOCC4)cc3)c2C)cc1	-0.81% (inactive)
COc1cc(NC(=O)Cn2cnc(S(=O)(=O)N3CCOCC3)c2)cc(OC)c1OC	-1.58% (inactive)

SMILES	inhibition
O=C1C(O)=C(O)C(=O)c2ccccc21	-1.99% (inactive)
O=C1c2ccccc2-c2cccnc21	-8.77% (inactive)
CCC1CCCCN1C(=S)NCc1ccccc1 (stereo unspecified)	-0.48% (inactive)
CN(C)CCOc1cc(Cl)cc(Cl)c1	10% (inactive)
Cc1nc2c(C(=O)N3CCN(c4ccccn4)CC3)cnn2c(C)c1Cc1cccc(Cl)c1	48.5% (inactive)
Cc1ccc(C(=O)N/C(=C\c2ccco2)C(=O)NCc2cccnc2)cc1	-2.29% (inactive)
O=C(NCc1cccnc1)/C(=C/c1ccc(-c2cccc(C(F)(F)F)c2)o1)NC(=O)c1ccccc1	11.6% (inactive)
CCOC(=O)N1CCN(C(=O)CSc2ccc(C(=O)OC)cc2[N+](=O)[O-])CC1	-7.7% (inactive)
Clc1ccccc1Cc1noc(CN2CCN(Cc3ccccn3)CC2)n1	2.36% (inactive)
CC(C)(C)c1ccc(C(=O)NC2CCS(=O)(=O)C2)cc1 (stereo unspecified)	1.38% (inactive)
Cc1nn(-c2ccccc2)c(N)c1C(c1ccccc1)c1c(C)nn(-c2ccccc2)c1N	5.62% (inactive)
Cc1ccc(C(c2c(C)nn(-c3ccccc3)c2N)c2c(C)nn(-c3ccccc3)c2N)cc1	23.1% (inactive)
COc1ccc(OC)c(C(=O)COC(=O)CNC(=O)c2ccccc2)c1	-2.57% (inactive)
O=C(Nc1ccccc1)N1CCCN(c2c(Cl)cncc2Cl)CC1	2.69% (inactive)
O=C(CN1CCN(Cc2ccccc2Cl)CC1)N/N=C/C=C\c1ccccc1[N+](=O)[O-]	3.7% (inactive)
O=C(CN1CCN(Cc2ccccc2)CC1)N/N=C/C=C/c1ccccc1[N+](=O)[O-]	12% (inactive)
CCSc1nnc(NC(=O)c2nc3nc(C)cc(C)n3n2)s1	-7.36% (inactive)
Cc1ccccc1OCC(=O)OCC(=O)Nc1ccc2c(c1)OCCO2	-7.86% (inactive)
Cc1ccc2c(c1)c1ncnc(N3CCOCC3)c1n2C	-0.66% (inactive)
Cc1ccc2c(c1)c1ncnc(N3CCN(c4ccccc4)CC3)c1n2C	0.15% (inactive)
CC(=O)Nc1ccc(-c2csc(Nc3ncccn3)n2)cc1	10.8% (inactive)
Cc1c(C(=O)N2CCN(c3ccccn3)CC2)cccc1[N+](=O)[O-]	3.8% (inactive)

— PubChem BioAssay AID449762 (Southern Research Specialized Biocontainment Screening …, 2010)
